63 compounds from PMC4336329 (PLoS ONE, 2015) can be followed below.

Among all 310,000 compounds or so, about 14,000 (4.5%) showed an effect of 50% or more. The effect is printed as a negative number. For the sample, strong results were picked, then their nearest neighbours and some compounds at random.
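Note: peak tail current of the secondary pulse compared with the same well before compound.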

The assay deals with human ether-à-go-go-related gene (hERG) potassium channel (human, UniProt Q12809). Nature of the assay: primary screen, population patch clamp on CHO cells stably expressing hERG; higher = less effect of the substance.
human ether-à-go-go-related gene (hERG) potassium channel, sequence (Q12809 whole entry, looked up): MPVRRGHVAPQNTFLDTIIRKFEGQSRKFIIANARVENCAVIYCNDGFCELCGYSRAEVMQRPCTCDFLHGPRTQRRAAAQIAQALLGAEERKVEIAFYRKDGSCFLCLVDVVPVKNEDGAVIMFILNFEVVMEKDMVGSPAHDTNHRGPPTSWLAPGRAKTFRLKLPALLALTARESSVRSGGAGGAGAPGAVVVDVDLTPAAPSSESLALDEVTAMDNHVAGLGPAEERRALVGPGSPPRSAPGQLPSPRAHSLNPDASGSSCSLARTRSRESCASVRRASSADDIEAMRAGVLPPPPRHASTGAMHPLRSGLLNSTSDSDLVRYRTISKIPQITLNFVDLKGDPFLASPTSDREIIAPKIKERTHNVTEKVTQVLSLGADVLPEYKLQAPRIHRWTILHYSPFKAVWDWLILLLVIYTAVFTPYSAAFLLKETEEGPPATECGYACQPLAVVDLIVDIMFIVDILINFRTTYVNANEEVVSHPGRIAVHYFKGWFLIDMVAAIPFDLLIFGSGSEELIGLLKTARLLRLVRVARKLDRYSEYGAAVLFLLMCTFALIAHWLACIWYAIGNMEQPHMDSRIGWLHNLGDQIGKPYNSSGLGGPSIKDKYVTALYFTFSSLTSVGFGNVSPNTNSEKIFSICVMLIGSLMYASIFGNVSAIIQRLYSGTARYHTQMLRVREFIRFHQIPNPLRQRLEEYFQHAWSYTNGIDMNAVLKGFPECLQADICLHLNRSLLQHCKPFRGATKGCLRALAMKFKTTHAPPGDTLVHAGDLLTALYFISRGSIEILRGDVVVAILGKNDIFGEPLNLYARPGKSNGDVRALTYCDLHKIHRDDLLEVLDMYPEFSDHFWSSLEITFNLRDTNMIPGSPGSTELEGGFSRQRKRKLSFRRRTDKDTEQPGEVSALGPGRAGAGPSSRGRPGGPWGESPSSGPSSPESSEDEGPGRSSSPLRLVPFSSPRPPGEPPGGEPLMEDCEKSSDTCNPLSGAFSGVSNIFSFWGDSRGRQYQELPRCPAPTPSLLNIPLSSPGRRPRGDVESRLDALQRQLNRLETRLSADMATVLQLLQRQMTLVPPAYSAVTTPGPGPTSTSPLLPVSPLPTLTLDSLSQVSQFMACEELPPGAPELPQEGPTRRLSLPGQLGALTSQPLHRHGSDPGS
`O=C(C1COc2ccccc2O1)N1CCN(c2ccccc2O)CC1` (stereo not drawn): the “hERG current change (%, negative = inhibition) at 10uM” value is recorded as -12.5%.

On to `O=C(c1cccc(F)c1)N1CCC2(CC1)NCCc1[nH]cnc12`, for which the “hERG current change (%, negative = inhibition) at 10uM” value is 6.92%.

As to `Fc1ccccc1NC(=S)Nc1cccc2cnccc12`, the “hERG current change (%, negative = inhibition) at 10uM” value is on record as 46.8%.

As for `O=C1CCc2cc(S(=O)(=O)NCCCC(=O)N3CCN(Cc4ccc5c(c4)OCO5)CC3)ccc2N1`, the “hERG current change (%, negative = inhibition) at 10uM” value is -0.149%.

`Cc1ccc(OCC(=O)Nc2cc(S(=O)(=O)N3CCCCC3)ccc2N2CCN(C)CC2)c(C)c1`: the “hERG current change (%, negative = inhibition) at 10uM” value is reported as -57.7%.

Turning to `CC(=O)Nc1nc2c(c3c1c(=O)oc1ccccc13)CCCCC2`, the “hERG current change (%, negative = inhibition) at 10uM” value is -7.1%.

On to `CC(=O)N1CCC(c2c[nH]c3ccccc23)CC1`, for which the “hERG current change (%, negative = inhibition) at 10uM” value turned out to be 5.87%.

`COc1cc(O)c(C(CC(=O)N2CCCCC2)c2ccc3c(c2)OCO3)c(OC)c1` (stereo not drawn): the “hERG current change (%, negative = inhibition) at 10uM” value is 5.41%.

On to `Cc1n[nH]c(=O)c2c(NC(=O)CSc3nc4ccccc4c(=O)n3-c3ccc(OC(F)F)cc3)oc(C)c12`, for which the “hERG current change (%, negative = inhibition) at 10uM” value is given as -59.2%.

As to `O=C(NCc1ccco1)c1cc(-c2ccccc2)nn1CC1CC(c2cccnc2)=NO1` (stereo not drawn), the “hERG current change (%, negative = inhibition) at 10uM” value is reported as -63.9%.

Consider `Cc1ccc(NC(=O)c2cnc(N3CCN(c4ccccn4)CC3)c3ccccc23)c(Br)c1`, for which the “hERG current change (%, negative = inhibition) at 10uM” value was determined as 10.7%.

As for `CC(C)(C)OC(=O)N1CCC[C@H]1c1nnc(SCc2ccccc2Cl)o1`, the “hERG current change (%, negative = inhibition) at 10uM” value is given as -5.07%.

With `O=C(/C=C\Nc1cccc(F)c1)c1cccs1`, the “hERG current change (%, negative = inhibition) at 10uM” value is 11.7%.

As to `CCOC(=O)c1cnc(SCC(=O)Nc2ccccc2C(=O)OC)nc1N`, the “hERG current change (%, negative = inhibition) at 10uM” value is recorded as -13.1%.

For `COc1ccc(-c2cn3cccnc3n2)cc1F`, the “hERG current change (%, negative = inhibition) at 10uM” value stood at 12.2%.

With `Cl.N=c1n(CCN2CCCC2)c2ccccc2n1CC(O)c1ccco1` (stereo not drawn), the “hERG current change (%, negative = inhibition) at 10uM” value came to -34%.

For the compound `CCOC(=O)C1(CCOc2ccccc2)CCN(C(=O)c2cncs2)CC1`, the “hERG current change (%, negative = inhibition) at 10uM” value is -70.7%.

In the case of `CC1CCN(C(=O)/C(=C\c2ccccc2F)NC(=O)c2ccccc2)CC1`, the “hERG current change (%, negative = inhibition) at 10uM” value is recorded as -52.7%.

Consider `Cc1ccc(NC(=O)CCSc2nnc(C)o2)cc1`, for which the “hERG current change (%, negative = inhibition) at 10uM” value is listed as 2.48%.

For `N#Cc1cccc(C(=O)OCC(=O)N2CCCc3ccccc32)c1`, the “hERG current change (%, negative = inhibition) at 10uM” value is given as -1.94%.

On to `Cc1cccc(NC(=O)CN2CCC(C(=O)c3ccc4c(c3)OCCO4)CC2)c1`, for which the “hERG current change (%, negative = inhibition) at 10uM” value was -54.2%.

Regarding `COc1cc(CN2CCC(Cc3ccccc3)CC2)cc(OC)c1OC.O=C(O)C(=O)O`, the “hERG current change (%, negative = inhibition) at 10uM” value is recorded as -52.8%.

For `COc1cc(C(=O)OCC(=O)c2c[nH]c3ccccc23)ccc1OCC(=O)N1CCOCC1`, the “hERG current change (%, negative = inhibition) at 10uM” value is given as 5.92%.

Consider `COc1cc2c(cc1NC(=O)CN1C(=O)NC3(CCc4ccccc43)C1=O)oc1ccccc12` (stereo not drawn), for which the “hERG current change (%, negative = inhibition) at 10uM” value is reported as 7.1%.

For `O=C1NC(=O)C(CCc2ccncc2)(CCc2ccncc2)C(=O)N1Cc1ccc(F)cc1`, the “hERG current change (%, negative = inhibition) at 10uM” value is reported as -76.6%.

As for `CC1(C)CC(=O)C(CC2=C(N)CC(C)(C)CC2=O)=C(N)C1`, the “hERG current change (%, negative = inhibition) at 10uM” value is given as 4.6%.

With `CC(NC(=O)c1ccc(Cl)cc1)C1CC2CCC1C2` (stereo not drawn), the “hERG current change (%, negative = inhibition) at 10uM” value is 2.08%.

Take `O=C(NC(=S)Nc1ccc(-c2ccc(CO)o2)cc1)c1cccs1`: the “hERG current change (%, negative = inhibition) at 10uM” value is on record as 21%.

In the case of `CCc1nnc(NC(=O)CCC(=O)NC2CCCCCC2)s1`, the “hERG current change (%, negative = inhibition) at 10uM” value is recorded as 3.71%.

Regarding `COc1cccc(C(c2nnnn2Cc2ccc(F)cc2)N2CCC(C(N)=O)CC2)c1OC` (stereo not drawn), the “hERG current change (%, negative = inhibition) at 10uM” value is given as -24.8%.

Regarding `CCOc1ccc(NC(=O)c2ccc(NC(=O)c3ccc(CN4CCOCC4)cc3)cc2)cc1`, the “hERG current change (%, negative = inhibition) at 10uM” value was 9.33%.

Regarding `Cc1c(C(=O)O)sc2c1c(=O)n(Cc1ccccc1)c(=O)n2C`, the “hERG current change (%, negative = inhibition) at 10uM” value is recorded as 23.2%.

For `CC1(C)CC(=O)C2=C(C1)OC1=C(C(=O)CC(C)(C)C1)C2c1ccc(O)c([N+](=O)[O-])c1`, the “hERG current change (%, negative = inhibition) at 10uM” value amounted to 14%.

For `COc1ccc(NC(=O)c2cn(CCC#N)nc2-c2cc3ccccc3o2)cc1`, the “hERG current change (%, negative = inhibition) at 10uM” value was -0.308%.

Consider `CCOc1ccccc1OCCN1CCC(Cc2ccccc2)CC1.O=C(O)C(=O)O`, for which the “hERG current change (%, negative = inhibition) at 10uM” value is -67.4%.

For `c1ccc(CN2C3=NCCN3c3ccccc32)cc1`, the “hERG current change (%, negative = inhibition) at 10uM” value is -39.5%.

Take `O=C(/C=C/c1cccc([N+](=O)[O-])c1)N1CCN(c2ccccn2)CC1`: the “hERG current change (%, negative = inhibition) at 10uM” value is on record as -41.2%.

For the compound `Cc1cc(C)c(NC2=NS(=O)(=O)c3ccccc32)c(C)c1`, the “hERG current change (%, negative = inhibition) at 10uM” value is -10.9%.

Consider `Cc1nnc(SCC(=O)N2CCCC2)n(N)c1=O`, for which the “hERG current change (%, negative = inhibition) at 10uM” value is listed as 14.1%.

On to `CCN1CCN(c2ncc(C(=O)Nc3cc(Cl)ccc3OC)c3ccccc23)CC1`, for which the “hERG current change (%, negative = inhibition) at 10uM” value is given as -61.5%.

Turning to `COc1ccc(N2C(=O)CC(NNC(=O)c3cc(C)oc3C)C2=O)cc1` (stereo not drawn), the “hERG current change (%, negative = inhibition) at 10uM” value is on record as 23.6%.

For the compound `COc1ccc(N(CC(=O)NCc2ccncc2)S(=O)(=O)c2ccc(C)c([N+](=O)[O-])c2)cc1`, the “hERG current change (%, negative = inhibition) at 10uM” value is given as -50.9%.

With `CC(NC(=O)[C@H](NC(=O)[C@@H]1Cc2ccccc2CN1)c1ccccc1)c1ccccc1` (stereo partly drawn), the “hERG current change (%, negative = inhibition) at 10uM” value was -32.9%.

As for `Cc1sc2ncnc(N/N=C/c3ccccc3O)c2c1C`, the “hERG current change (%, negative = inhibition) at 10uM” value is recorded as -1.58%.

In the case of `CCCn1c(SCC(=O)c2cc(OC)ccc2OC)nnc1-c1ccco1`, the “hERG current change (%, negative = inhibition) at 10uM” value was -12.5%.

Turning to `CC(C)CCC(O)(c1ccccc1)C(CN1CCOCC1)c1ccccc1.Cl` (stereo not drawn), the “hERG current change (%, negative = inhibition) at 10uM” value is listed as -1.36%.

Turning to `COc1ccc(Cl)cc1NC(=O)C(C)N1CCc2ccccc21` (stereo not drawn), the “hERG current change (%, negative = inhibition) at 10uM” value was 23.9%.

Turning to `COC(=O)c1ccc(COC(=O)C(CCSC)NC(=O)COc2ccccc2)cc1` (stereo not drawn), the “hERG current change (%, negative = inhibition) at 10uM” value was found to be -9.2%.

With `CCn1c(N2CCN(S(=O)(=O)c3ccc(F)cc3)CC2)nc2ccccc21`, the “hERG current change (%, negative = inhibition) at 10uM” value was -36.2%.

Take `Clc1ccccc1Cn1nnc(-c2ccccc2)n1`: the “hERG current change (%, negative = inhibition) at 10uM” value amounted to 4.02%.

In the case of `O=C(CSc1nc2ccccc2c(=O)n1CCCN1CCOCC1)Nc1ccc2c(c1)OCO2`, the “hERG current change (%, negative = inhibition) at 10uM” value stood at -43.6%.

Regarding `Cl.N=c1n(Cc2ccccc2)c2ccccc2n1CC(O)COc1ccccc1` (stereo not drawn), the “hERG current change (%, negative = inhibition) at 10uM” value is -74.6%.

Turning to `O=C(N/N=C/c1c[nH]c2ccccc12)C1CC1c1ccccc1` (stereo not drawn), the “hERG current change (%, negative = inhibition) at 10uM” value is -4.47%.

Take `O=C(O)c1ccc(/C=C/c2nc3sc4c(c3c(=O)[nH]2)CCC4)cc1`: the “hERG current change (%, negative = inhibition) at 10uM” value is given as 14.2%.

As for `CC(C)CNC(=S)NC(=O)c1csc([N+](=O)[O-])c1`, the “hERG current change (%, negative = inhibition) at 10uM” value is listed as 9.85%.

Turning to `COc1ccc(-c2[nH]ncc2CNC(C)Cc2ccsc2)c(F)c1` (stereo not drawn), the “hERG current change (%, negative = inhibition) at 10uM” value was -36.1%.

In the case of `COc1ccc2[nH]c(=O)c(CN(C(=O)c3cccnc3)c3cccc(C)c3)cc2c1`, the “hERG current change (%, negative = inhibition) at 10uM” value is reported as 11.5%.

For the compound `O=C(CSc1nnc(-c2ccccc2)c2ccccc12)NCCN1C(=O)CSC1=O`, the “hERG current change (%, negative = inhibition) at 10uM” value is on record as -27.6%.

On to `CCOC(=O)c1sc(NC(=O)c2ccc(Cl)s2)cc1C`, for which the “hERG current change (%, negative = inhibition) at 10uM” value was 3.03%.

Regarding `COc1cc(OC)c2c(C)cc(=O)oc2c1C(CCN1CCOCC1)c1ccc(N(C)C)cc1` (stereo not drawn), the “hERG current change (%, negative = inhibition) at 10uM” value amounted to -28.5%.

Turning to `Cc1nc2ccccn2c1P(=Nc1ccccc1)(N(C)C)N(C)C`, the “hERG current change (%, negative = inhibition) at 10uM” value was -52.5%.

As to `Cc1ccc(C(=O)NCCC(=O)Nc2ccccc2C)cc1`, the “hERG current change (%, negative = inhibition) at 10uM” value is given as 19.5%.

For the compound `Cc1cc(C)cc(N(CC(=O)Nc2ccc(C)cc2Cl)S(=O)(=O)c2c(C)[nH]c(=O)[nH]c2=O)c1`, the “hERG current change (%, negative = inhibition) at 10uM” value was -7.63%.
